A short description of experiment [1]: qHTS assay for small molecule agonists of the p53 signaling pathway - cell viability (AID 651633; calls by dose curve; note: nearly all actives have a fitted effect of over 30% in size; note: potency is the fitted concentration of half-maximal effect). Summed up:
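Viability counter-read: CellTiter-Glo luminescence (30 min, room temperature) in the same p53RE-bla plates. These plates had been exposed to compounds for 16 h at 37 C.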
Background: qHTS replaces the single test concentration by a dilution series.

Experiment [2] in a line: qHTS assay for small molecules that induce genotoxicity in human embryonic kidney cells expressing luciferase-tagged ATAD5 - cell viability (AID 651634; calls by dose curve; note: nearly all actives have a fitted effect of over 25% in size; note: potency is the fitted concentration of half-maximal effect). The procedure, abridged:
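After 15.5 hr incubation with compound at 37C, 5% CO2, HEK293T ATAD5-luciferase cells received CellTiter-Fluor reagent; fluorescence intensity was quantified following 30 min at 37C.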

Experiment [3] can be described thus: qHTS assay for small molecule disruptors of the mitochondrial membrane potential - cell viability (AID 720634; calls by dose curve; note: nearly all actives have a fitted effect of over 20% in size; note: potency is the fitted concentration of half-maximal effect). The procedure, abridged:
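ATP-based luminescent viability readout (CellTiter-Glo, 30 min, room temperature) in HepG2 cells multiplexed with the m-MPI membrane potential dye; compound exposure lasted 1 hr at 37 C.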

Experiment [4] in a line: qHTS assay to test for compound auto fluorescence at 590 nm (red) in HepG2 cells (AID 720674). The procedure, abridged:
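We screened compounds on adherent HepG2 cells, incubating them for an hour at 37 C in 5% CO2 before reading emission at 590 nm under 540 nm excitation; values reflect equivalence to Rose Bengal sodium fluorescence.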

Experiment [5] in a line: qHTS assay to test for compound auto fluorescence at 535 nm (green) in HepG2 cells (AID 720675).
Experiment [6] is described as follows: qHTS assay to test for compound auto fluorescence at 460 nm (blue) in HEK293 cells (AID 720678). The procedure, abridged: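 Intrinsic compound fluorescence is recorded in live HEK293 cultures after overnight incubation at 37C, 5% CO2, using excitation 405 nm and emission 460 nm. Values are referenced to triamterene.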
The nature of experiment [7]: qHTS assay to test for compound auto fluorescence at 590 nm (red) in HEK293 cells (AID 720679). Summed up:
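Red autofluorescence, HEK293 cells: 2,000 cells/well; attach 4-5 hr 37C; add 23 nL cpd or DMSO; incubate o/n 37C 5% CO2; read Ex540/Em590; Rose Bengal sodium reference.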

Experiment [8] in a line: qHTS assay for small molecules that induce genotoxicity in human embryonic kidney cells expressing luciferase-tagged ATAD5 (AID 651632). Note: nearly all actives have a fitted effect of over 15% in size. The procedure, abridged: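 Quantitative HTS in HEK293T expressing luciferase-tagged ATAD5, whose levels rise upon DNA damage. Exposure ran 16 hr at 37C and 5% CO2, with luminescence read 30 min after Amplite addition at room temperature.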

Experiment [9] is described as follows: qHTS assay for small molecule disruptors of the mitochondrial membrane potential (AID 720635). Note: potency is the fitted concentration of half-maximal effect. The procedure, abridged: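 Mitochondrial membrane potential tracked with Mito-MPS dye, red aggregates (ex 540/em 590 nm) against green monomers (ex 490/em 535 nm). Compound treatment 1 hr at 37C, dye 30 min in HepG2.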

Inconclusive results are not listed. Activity calls are given as the source filed them. Unless noted, calls come from the whole dose curve; as a rule, active = well fitted curve in the direction sought with a large enough effect in the repeat runs; inconclusive = weak or mixed curves; inactive = no such curve, though single readings can be large; an effect the other way counts as inactive or inconclusive.

With `CN1C(=S)CN=C(c2ccccc2)c2cc(Cl)ccc21`, the Potency entry in experiment [1], in [2] and in experiment [3] was “inactive” throughout. Moreover, the molecule was classed as inactive in [4], in experiment [5], in experiment [6] and in experiment [7].
Regarding `O=C1OC(c2ccc(O)c(S(=O)(=O)O)c2)(c2ccc(O)c(S(=O)(=O)O)c2)c2c(Br)c(Br)c(Br)c(Br)c21`, the Potency result in experiment [8], in experiment [1], in experiment [2] and in [3] was “inactive” in each case. The call in experiment [4], in experiment [5] and in experiment [7] was inactive.
As to `CNC(=O)Oc1c(C(C)(C)C)cc(C)cc1C(C)(C)C`, the Potency result in experiment [1], in experiment [2] and in experiment [3] was “inactive” throughout. For the same molecule, the result in [4], in experiment [5], in experiment [6] and in [7] was inactive.
For the molecule `CCCSP(=O)(OCC)Oc1ccc(Br)cc1Cl` (stereo unspecified), the Potency in [3] is 16.7 µM (active). For the same molecule, the call in [4], in experiment [5] and in experiment [7] was inactive.
As to `CNC(=O)N(C)c1nc2ccccc2s1`, the Potency entry in experiment [2], in experiment [3] and in [9] was “inactive” each time. The molecule was classed as inactive in [4], in experiment [5], in experiment [6] and in experiment [7].
In the case of `C1CCC(C2CCCCC2)CC1`, the Potency entry in [8], in experiment [2] and in experiment [3] was “inactive” each time. Moreover, the molecule was classed as inactive in experiment [4], in experiment [5], in experiment [6] and in experiment [7].
In the case of `CC(C)(C)OC(=O)c1ncn2c1[C@@H]1CCCN1C(=O)c1c(Br)cccc1-2`, the Potency result in [8], in experiment [2] and in experiment [3] was “inactive” each time. The outcome in experiment [4], in experiment [5] and in experiment [6] was inactive.
As for `CCCCOP(=O)(O)OCCCC`, the Potency result in experiment [2] and in experiment [3] was “inactive” throughout. Moreover, the molecule was called inactive in [4], in [5], in experiment [6] and in [7].
For the molecule `O=C(Cc1ccccc1)OCc1ccccc1`, the Potency entry in [1], in [2] and in experiment [3] was “inactive” in each case. In addition, the result in experiment [4], in [5], in experiment [6] and in experiment [7] was inactive.
Take `O=[N+]([O-])c1cccc2c([N+](=O)[O-])cccc12`: the Potency result in experiment [8], in experiment [2] and in experiment [3] was “inactive” in each case. Besides, the outcome in [4], in [5], in experiment [6] and in [7] was inactive.
On to `COC(=O)c1ccccc1S(=O)(=O)NC(=O)Nc1nc(C)cc(C)n1`, for which the Potency entry in experiment [1] and in experiment [3] was “inactive” throughout. Moreover, the molecule was classed as inactive in experiment [4], in experiment [5], in experiment [6] and in experiment [7].
On to `O=C(O)C(Br)CBr` (stereo unspecified), for which the Potency entry in experiment [1], in [2], in experiment [3] and in experiment [9] was “inactive” each time. Besides, the result in [4], in experiment [5], in experiment [6] and in [7] was inactive.
With `CCCSP(=S)(OCC)Oc1ccc(Cl)cc1Cl` (stereo unspecified), the Potency entry in experiment [2] is “inactive”. In addition, the molecule was called inactive in experiment [4], in experiment [5], in experiment [6] and in [7].
Turning to `Nc1c(Br)cc([N+](=O)[O-])cc1[N+](=O)[O-]`, the Potency in experiment [2] is 49.1 µM (active); in [3], 61.8 µM (active); in experiment [9], 8.73 µM (active). For the same molecule, the call in [4], in [5] and in experiment [7] was inactive.
For the molecule `Cc1ccccc1CO[C@@H]1C[C@@]2(C(C)C)CC[C@]1(C)O2`, the Potency result in experiment [8], in experiment [1] and in experiment [2] was “inactive” throughout. Besides, the call in [4], in [5], in experiment [6] and in [7] was inactive.
With `OCCBr`, the Potency result in [1], in experiment [2] and in experiment [3] was “inactive” throughout. The molecule was called inactive in experiment [4], in experiment [5], in [6] and in experiment [7].
Regarding `N#CC(CCc1ccc(Cl)cc1)(Cn1cncn1)c1ccccc1` (stereo unspecified), in experiment [1], the Potency is 6.86 µM (active). Further, the Potency entry in experiment [3] is “inactive”. Besides, the molecule was called inactive in experiment [4], in [5] and in [7].
For `C=CCC1=C(C)[C@@H](OC(=O)[C@@H]2[C@@H](C=C(C)C)C2(C)C)CC1=O`, the Potency in [1] and in [3] was 61.1 µM (active) throughout. Also, the Potency result in experiment [2] is “inactive”. Moreover, the molecule was classed as inactive in experiment [4], in experiment [5] and in [6].
As to `CC1CN1P(=O)(N1CC1C)N1CC1C` (stereo unspecified), the Potency entry in experiment [8], in experiment [2] and in experiment [3] was “inactive” each time. The result in experiment [4], in experiment [5] and in [6] was inactive.
Regarding `CNC(=O)Oc1cccc(C(C)C)c1`, the Potency result in [2] and in [3] was “inactive” in each case. Besides, the call in experiment [4], in experiment [5], in [6] and in experiment [7] was inactive.
For `CCOP(=S)(OCC)SCSP(=S)(OCC)OCC`, the Potency entry in experiment [8], in experiment [1] and in experiment [2] was “inactive” throughout. Also, the result in experiment [4], in experiment [5], in experiment [6] and in experiment [7] was inactive.
In the case of `COc1cc(OC)nc(NC(=O)NS(=O)(=O)c2ncccc2OCC(F)(F)F)n1`, the Potency entry in experiment [1], in experiment [2], in experiment [3] and in [9] was “inactive” throughout. Further, the call in [4], in [5], in [6] and in experiment [7] was inactive.
As to `COc1cc(C[C@@H](C)N)c(OC)cc1C`, the Potency result in experiment [1], in [2], in experiment [3] and in [9] was “inactive” in each case. Moreover, the result in experiment [4], in experiment [5], in experiment [6] and in [7] was inactive.
In the case of `ClC(Cl)Br`, the Potency result in experiment [1], in experiment [2], in experiment [3] and in experiment [9] was “inactive” in each case. In addition, the call in experiment [4], in experiment [5] and in experiment [6] was inactive.
Consider `O=C(Nc1ccccc1)N(Cc1ccc(Cl)cc1)C1CCCC1`, for which the Potency entry in experiment [1] was “inactive”. In addition, the Potency in [3] was 61.1 µM (active); in experiment [9], 15.4 µM (active). Also, the molecule was classed as inactive in [4], in experiment [5] and in experiment [7].
As for `O=C1OC(=O)C2C1C1(Cl)C(Cl)=C(Cl)C2(Cl)C1(Cl)Cl` (stereo unspecified), the Potency entry in experiment [8], in experiment [2] and in experiment [3] was “inactive” each time. Moreover, the outcome in experiment [4], in [5], in experiment [6] and in experiment [7] was inactive.
On to `CC1(C(=O)Nc2ccc(O)c(Cl)c2Cl)CCCCC1`, for which the Potency result in experiment [8], in [1] and in experiment [2] was “inactive” in each case. In addition, in [9], the Potency is 7.7 µM (active). Besides, the call in experiment [4], in experiment [5], in experiment [6] and in experiment [7] was inactive.
For `C(CCOCC1CO1)COCC1CO1` (stereo unspecified), the Potency result in [1], in experiment [2] and in [3] was “inactive” in each case. In addition, the call in [4], in [5], in experiment [6] and in [7] was inactive.
For `CC(=O)C(Cl)Cl`, the Potency result in experiment [1], in [2] and in experiment [3] was “inactive” in each case. Further, the result in experiment [4], in [5] and in [7] was inactive.

These data come from PubChem BioAssay (Tox21).
